Structures are written as SMILES. A number with no mark means an inactive call. Results filed as inconclusive are left out. The source made the active and inactive calls. Unless noted, calls come from the whole dose curve; as a rule, active = well fitted curve in either direction with a large enough effect (not every such curve was filed as active); inconclusive = small, poorly fitted or top-dose-only effect, or another doubt; inactive = flat fitted curve, though single readings scatter. Where only a bound is given, the exact number is not on record here.

Experiment [1] has as its target Lysosomal acid glucosylceramidase (Homo sapiens) (UniProt P04062). As to the kind of experiment: Glucocerebrosidase-p2 (AID 348; in the data active = potency below about 10 µM; note: potency is the fitted concentration of half-maximal effect). The note with it: purified GBA, blue fluorogenic substrate, 40 min. The gist of the method:
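Compounds titrated from 0.6 nM upwards against 0.2 nM enzyme in pH 5.9 citric acid/KH2PO4, taurocholate, tween-20; blue fluorogenic substrate 80 uM, 40 min room temperature, stopped and read Ex 365/Em 440 for AC50.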

Experiment [2] concerns the target Cytochrome P450 1A2 (Homo sapiens) (UniProt P05177). Nature of the experiment: p450-cyp1a2 (AID 410; calls by dose curve; note: potency is the fitted concentration of half-maximal effect;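 for activity change, negative = inhibition: -100% = full effect of reference inhibitor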). The note with it: recombinant CYP1A2, luciferin-ME demethylation, luminescence; series mostly up to 11.4 µM. The procedure, abridged:
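Human CYP1A2 (20nM) demethylated Luciferin-ME at its Km (100uM) in 100mM KPO4. After 10 min compound preincubation, NADPH regeneration ran the reaction 60 min at room temperature. Luciferin was read by luminescence, normalized to 57 uM furafylline.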

A short description of experiment [3]: NFAT Signaling Pathway (AID 444).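 Note: carbachol stimulus at about its EC50 of 1 µM final; % is set by controls: 0 for no effect and ±100 for the full control effect.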 Particulars: Jurkat NFAT-bla M1, carbachol, beta-lactamase ratio, 5 h; at 7.69 µM (top of the series) unless noted. The procedure, abridged:
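Read-out: CCF4 FRET ratio (460 nm/530 nm) after 1 h RT dye loading, used for %activity and AC50 from titration series. Cells: Jurkat NFAT-β-lactamase/M1 line, treated with compound plus 1 uM carbachol for 5 h, 37 °C.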

The nature of experiment [4]: Stat Signaling Pathway (AID 446).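 Note: ME-180 cervical cancer cells given 40 pM IL-6 alongside compound; SIE-controlled beta-lactamase reporter measured as 460/530 nm FRET emission ratio; % is set by controls: 0 for no effect and ±100 for the full control effect.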 The note with it: ME-180 SIE beta-lactamase reporter, IL-6 stimulated, 5 h; at 7.69 µM (top of the series) unless noted. The procedure, abridged: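 ME-180 SIE-bla cells; overnight plating; cpd + IL-6 40 pM, 5 h, 37 C; LiveBLAzer 2.5 h RT; 460/530 nm emission ratio. Normalized to 300 pM IL-6 and 125 nM JAK inhibitor controls.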
The target in experiment [5] is Glucocorticoid receptor (Homo sapiens) (UniProt P04150). As to the kind of experiment: GR-GFP Redistribution (AID 450;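 active = compounds whose dose series gives a full or clear partial fitted curve of increased nuclear translocation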; note: potency is the fitted concentration of half-maximal effect). Particulars: U2OS GR-GFP nuclear translocation, laser cytometry, 2 h.
Glucocorticoid receptor (Homo sapiens), sequence (P04150 whole entry, looked up, the tested form may be a part): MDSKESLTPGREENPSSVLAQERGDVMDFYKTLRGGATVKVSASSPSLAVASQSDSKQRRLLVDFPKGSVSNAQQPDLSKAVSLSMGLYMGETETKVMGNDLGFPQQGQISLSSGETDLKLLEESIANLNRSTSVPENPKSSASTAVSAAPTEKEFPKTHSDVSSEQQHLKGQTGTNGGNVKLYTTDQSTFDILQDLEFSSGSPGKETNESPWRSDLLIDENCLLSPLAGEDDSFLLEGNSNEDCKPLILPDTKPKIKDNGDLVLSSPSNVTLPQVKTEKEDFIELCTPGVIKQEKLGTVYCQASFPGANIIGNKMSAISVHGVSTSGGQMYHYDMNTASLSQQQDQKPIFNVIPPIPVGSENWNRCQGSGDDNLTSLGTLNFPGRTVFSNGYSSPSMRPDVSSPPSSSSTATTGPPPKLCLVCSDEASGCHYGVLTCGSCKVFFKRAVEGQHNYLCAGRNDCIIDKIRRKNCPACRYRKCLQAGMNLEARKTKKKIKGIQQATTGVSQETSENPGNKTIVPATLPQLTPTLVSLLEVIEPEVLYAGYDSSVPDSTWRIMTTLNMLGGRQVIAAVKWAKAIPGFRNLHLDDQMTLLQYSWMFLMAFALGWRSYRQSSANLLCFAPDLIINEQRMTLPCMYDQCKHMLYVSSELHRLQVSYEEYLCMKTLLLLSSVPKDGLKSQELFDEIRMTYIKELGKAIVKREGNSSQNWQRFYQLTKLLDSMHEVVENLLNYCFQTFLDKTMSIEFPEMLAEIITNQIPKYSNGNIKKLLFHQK
Experiment [6] shares this target. As to the kind of experiment: GR-EFC Redistribution (AID 451; calls by dose curve; note: potency is the fitted concentration of half-maximal effect). The note with it: CHO-K1 GR-EFC translocation, beta-gal luminescence, 2 h. The procedure, abridged: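 Translocation of GR-ED fusion to nuclear EA restores b-gal, read by luminescence after 1 h room-temperature detection. Engineered CHO-K1 biosensor cells, 1,000/well, exposed 2 h at 37 C to titrations up to 46 uM final.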

Experiment [7] addresses Mitogen-activated protein kinase 10 (Mus musculus) (UniProt Q61831). Nature of the experiment: JNK3 AlphaScreen Assay (AID 530).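 Note: kinase came from lysate of stimulated human HepG2 cells; signal reports phosphorylation of biotinylated GST-cJun 1-79 at Ser73 with 10 µM ATP; % is set by controls: 0 for no effect and ±100 for the full control effect.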 Particulars: JNK3 lysate, c-Jun phosphorylation; series mostly up to 11.4 µM. The procedure, abridged: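 Room-temperature AlphaScreen kinase assay; pre-activated HepG2 lysate as JNK3 source, biotin-GST-cJun(1-79) substrate, 10 uM ATP, compound 15 min preincubation.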
For orientation: Bead proximity is the source of the signal in Alpha formats.

Experiment [8] concerns the target 3',5'-cyclic-AMP phosphodiesterase 4B (Homo sapiens) (UniProt Q07343). Nature of the experiment: qHTS Assay for Inhibitors of PDE-IV (AID 607; active = well fitted activation curve with a large enough effect in the main read-out, with a control signal flat, not every such curve was filed as active; note: % of control where 0% means no effect). The note with it: HEK293 ACTOne CNG channel cells, membrane potential fluorescence; series mostly up to 22.9 µM. The procedure, abridged:
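ACTOne HEK293 cells carry a modified cAMP-gated CNG channel and express endogenous PDE4; plated 1000 cells/well, compounds up to 22.9 uM final. Membrane-potential dye fluorescence (ex 535/em 590) was read; parental cells received 10 uM forskolin + 100 uM RO 20-1724.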
A general note: qHTS replaces the single test concentration by a dilution series.

The nature of experiment [9]: AP1 Signaling Pathway (AID 357). Note: % is set by controls: 0 for no effect and ±100 for the full control effect. The note with it: ME-180 (cervical carcinoma) AP-1-bla reporter, EGF-induced, beta-lactamase ratio, 5 h; at 7.69 µM (top of the series) unless noted. The gist of the method:
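AP-1-bla ME-180 cells with beta-lactamase reporter under AP-1 response element, stimulated with EC50 EGF; compounds titrated, 5 hours at 37 degrees Celsius. CCF4 read at 460/530 nm ratio; positive and negative modulators judged by AC50.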

Experiment [10] deals with Cytochrome P450 3A4 (Homo sapiens) (UniProt P08684). As to the kind of experiment: qHTS Assay for Activators of Cytochrome P450 3A4 (AID 885; active = well fitted curve in the direction sought with a large enough effect; an effect the other way counts as inactive or inconclusive; note: nearly all actives have a fitted effect of over 65% in size). Particulars: recombinant CYP3A4, Luciferin-PPXE luminescence, 60 min; series mostly up to 11.4 µM. The gist of the method: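 20nM CYP3A4 + 25uM Luciferin-PPXE (=KM), 200mM KPO4; cpd 10 min RT; NADPH regen, 60 min RT; stop w/ detection buffer, 20 min; luminescence. Normalized to 57 uM ketoconazole.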
Cytochrome P450 3A4 (Homo sapiens), sequence (P08684 whole entry, looked up): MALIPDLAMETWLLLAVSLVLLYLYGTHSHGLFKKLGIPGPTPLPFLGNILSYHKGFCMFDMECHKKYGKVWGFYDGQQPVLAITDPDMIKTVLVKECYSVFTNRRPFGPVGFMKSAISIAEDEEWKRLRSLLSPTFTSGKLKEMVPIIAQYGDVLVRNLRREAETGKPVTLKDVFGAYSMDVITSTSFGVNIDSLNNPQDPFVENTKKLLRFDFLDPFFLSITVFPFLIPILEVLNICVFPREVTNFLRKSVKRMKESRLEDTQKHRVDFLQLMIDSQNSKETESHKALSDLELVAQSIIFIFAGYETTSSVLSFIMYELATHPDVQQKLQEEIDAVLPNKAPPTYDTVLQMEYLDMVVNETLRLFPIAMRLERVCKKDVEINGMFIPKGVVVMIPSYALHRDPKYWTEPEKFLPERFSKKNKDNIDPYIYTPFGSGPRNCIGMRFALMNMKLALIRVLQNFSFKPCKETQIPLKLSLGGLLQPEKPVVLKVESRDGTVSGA

In experiment [11] the target is Cytochrome P450 2C19 (Homo sapiens) (UniProt P33261). Nature of the experiment: qHTS Assay for Inhibitors and Substrates of Cytochrome P450 2C19 (AID 899; active = well fitted curve in the direction sought with a large enough effect; an effect the other way counts as inactive or inconclusive; note: potency is the fitted concentration of half-maximal effect; nearly all actives have a fitted effect of over 60% in size). The note with it: recombinant CYP2C19, luciferin-H EGE luminescence; series mostly up to 11.4 µM. The gist of the method: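 5nM enzyme + 10uM Luciferin-H EGE (=KM), 50mM KPO4; cpd pin-transferred, 10 min 37C; NADPH regen, 60 min 37C; stopped w/ luciferin detection reagent, 20 min; luminescence. Normalized to 57uM ketoconazole (AC100).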
Cytochrome P450 2C19 (Homo sapiens), sequence (P33261 whole entry, looked up): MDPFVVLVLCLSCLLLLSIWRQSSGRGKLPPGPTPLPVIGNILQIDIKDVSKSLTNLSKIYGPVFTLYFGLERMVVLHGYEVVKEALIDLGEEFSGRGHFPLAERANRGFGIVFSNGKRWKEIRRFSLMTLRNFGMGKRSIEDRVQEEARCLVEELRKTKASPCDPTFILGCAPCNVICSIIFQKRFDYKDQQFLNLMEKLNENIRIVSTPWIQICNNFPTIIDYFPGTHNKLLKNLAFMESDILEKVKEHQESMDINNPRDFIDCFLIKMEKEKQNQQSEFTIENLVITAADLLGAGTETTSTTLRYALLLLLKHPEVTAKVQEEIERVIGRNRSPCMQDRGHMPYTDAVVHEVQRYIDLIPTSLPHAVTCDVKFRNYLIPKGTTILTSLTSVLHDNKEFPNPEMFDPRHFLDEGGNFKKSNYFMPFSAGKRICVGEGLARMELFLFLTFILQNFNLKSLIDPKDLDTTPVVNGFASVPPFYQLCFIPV

Lysosomal acid glucosylceramidase (Homo sapiens), sequence (P04062 whole entry, looked up): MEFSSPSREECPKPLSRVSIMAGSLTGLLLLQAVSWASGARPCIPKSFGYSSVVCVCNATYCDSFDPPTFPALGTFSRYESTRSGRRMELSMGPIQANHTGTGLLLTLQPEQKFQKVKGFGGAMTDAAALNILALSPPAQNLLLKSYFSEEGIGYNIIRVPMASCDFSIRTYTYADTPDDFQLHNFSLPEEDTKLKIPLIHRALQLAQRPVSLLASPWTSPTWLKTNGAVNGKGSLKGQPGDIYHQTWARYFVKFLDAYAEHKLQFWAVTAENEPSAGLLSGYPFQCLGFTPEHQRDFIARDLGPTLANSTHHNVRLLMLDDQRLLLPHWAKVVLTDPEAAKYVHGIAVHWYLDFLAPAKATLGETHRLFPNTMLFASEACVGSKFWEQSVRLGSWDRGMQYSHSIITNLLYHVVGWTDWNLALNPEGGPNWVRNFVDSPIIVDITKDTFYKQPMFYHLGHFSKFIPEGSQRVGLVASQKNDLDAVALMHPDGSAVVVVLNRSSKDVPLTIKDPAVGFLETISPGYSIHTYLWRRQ
Cytochrome P450 1A2 (Homo sapiens), sequence (P05177 whole entry, looked up): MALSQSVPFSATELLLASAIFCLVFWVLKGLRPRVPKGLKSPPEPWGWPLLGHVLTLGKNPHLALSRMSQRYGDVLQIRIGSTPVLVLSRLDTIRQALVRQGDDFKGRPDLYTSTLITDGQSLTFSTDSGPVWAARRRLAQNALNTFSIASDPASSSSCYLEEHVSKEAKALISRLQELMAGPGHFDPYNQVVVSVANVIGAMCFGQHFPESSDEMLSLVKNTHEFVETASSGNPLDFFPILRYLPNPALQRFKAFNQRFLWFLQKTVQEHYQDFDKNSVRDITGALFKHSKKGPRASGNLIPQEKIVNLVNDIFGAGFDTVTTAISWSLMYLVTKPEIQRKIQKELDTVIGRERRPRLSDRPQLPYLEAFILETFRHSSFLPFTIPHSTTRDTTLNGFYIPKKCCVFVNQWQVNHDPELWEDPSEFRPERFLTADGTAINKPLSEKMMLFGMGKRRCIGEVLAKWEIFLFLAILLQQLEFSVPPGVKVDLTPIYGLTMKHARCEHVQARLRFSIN
3',5'-cyclic-AMP phosphodiesterase 4B (Homo sapiens), sequence (Q07343 whole entry, looked up): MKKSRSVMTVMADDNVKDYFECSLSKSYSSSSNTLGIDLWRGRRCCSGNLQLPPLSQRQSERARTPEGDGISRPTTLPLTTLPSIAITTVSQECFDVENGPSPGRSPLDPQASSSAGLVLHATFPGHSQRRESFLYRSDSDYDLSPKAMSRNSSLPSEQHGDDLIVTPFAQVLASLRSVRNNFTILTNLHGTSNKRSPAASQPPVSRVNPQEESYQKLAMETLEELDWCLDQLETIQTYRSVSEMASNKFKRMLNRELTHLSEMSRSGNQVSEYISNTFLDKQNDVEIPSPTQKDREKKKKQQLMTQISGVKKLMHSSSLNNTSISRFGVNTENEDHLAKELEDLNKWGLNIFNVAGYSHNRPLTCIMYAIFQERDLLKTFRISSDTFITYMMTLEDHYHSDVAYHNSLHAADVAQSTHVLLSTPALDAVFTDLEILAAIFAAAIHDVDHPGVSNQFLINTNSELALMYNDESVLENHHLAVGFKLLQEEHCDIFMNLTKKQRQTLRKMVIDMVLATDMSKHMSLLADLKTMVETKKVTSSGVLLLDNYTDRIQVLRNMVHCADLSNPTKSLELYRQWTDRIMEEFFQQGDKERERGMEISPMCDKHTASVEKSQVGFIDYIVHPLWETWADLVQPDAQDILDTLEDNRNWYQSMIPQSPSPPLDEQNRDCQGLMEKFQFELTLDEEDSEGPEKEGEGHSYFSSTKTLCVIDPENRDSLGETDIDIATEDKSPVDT

For `CS[C@@H](CC(=O)O)C(=O)O`, the figures for the Potency in experiment [1], in [5] and in experiment [6] were > 11.4 µM, > 46 µM and > 9.22 µM, respectively. The Potency result in experiment [2], in experiment [7] and in [8] was “inactive” throughout. Further, the activity change, negative = inhibition in experiment [3] was 3.57%. Besides, in experiment [4], the activity, negative = inhibition is 2.44%.
With `c1cc(CSc2ncnc3nc[nH]c23)ccn1`, the Potency was > 11.4 µM in experiment [1] and > 46 µM in experiment [5]. For the same compound, in experiment [9], the activity change, negative = inhibition is 10.4%. The activity, negative = inhibition in experiment [4] is -2.3%. Besides, the Potency entry in experiment [7] and in experiment [8] was “inactive” each time.
As to `COc1cc(N=C(N)N=C(N)N)c2ncccc2c1`, the Potency is > 11.4 µM in experiment [1], 0.398 µM (active) in experiment [2], > 46 µM in experiment [5] and > 9.22 µM in experiment [6]. For the same compound, the activity change, negative = inhibition in experiment [3] is 3.48%. The activity, negative = inhibition in experiment [4] was -1.33%. Further, the Potency result in experiment [7] and in experiment [8] was “inactive” each time.
Consider `COc1cccc2c1C(=N)c1c(O)c3c(c(O)c1C2=O)C[C@](O)(C(C)=O)C[C@@H]3O[C@H]1C[C@H](N)[C@@H](O)[C@H](C)O1`, for which the Potency in experiment [1] is > 11.4 µM; in [5], > 46 µM; in experiment [6], > 9.22 µM. In addition, in experiment [9], the activity change, negative = inhibition is -2.66%. The Potency entry in experiment [8] is “inactive”.
Turning to `NCCSCCC(=O)O`, the Potency was > 11.4 µM in experiment [1], > 46 µM in [5] and > 9.22 µM in experiment [6]. In addition, the Potency entry in experiment [2], in experiment [7] and in experiment [8] was “inactive” throughout. The activity change, negative = inhibition in experiment [3] was 11.4%. Moreover, the activity, negative = inhibition in experiment [4] is 0.279%.
With `CCCCN1CSC(=S)N(Cc2ccccc2)C1`, the Potency was > 11.4 µM in experiment [1]; 3.98 µM (active) in experiment [2]; > 46 µM in [5]; > 9.22 µM in experiment [6]; 1.26 µM (active) in experiment [11]. In addition, the activity change, negative = inhibition in experiment [3] was -0.909%. For the same compound, the activity, negative = inhibition in experiment [4] was 2.92%. Besides, the Potency entry in experiment [7], in [8] and in experiment [10] was “inactive” in each case.
Consider `COc1ccc2c(=O)cc(-c3ccncc3)oc2c1OC`, for which the Potency in [1] is > 11.4 µM; in [2], 1.58 µM (active); in experiment [5], > 46 µM; in [6], > 9.22 µM; in [11] it was 1.58 µM (active). For the same compound, the activity change, negative = inhibition in experiment [3] is 2.62%. Besides, the activity, negative = inhibition in [4] is -17.8%. In addition, the Potency result in experiment [7], in experiment [8] and in experiment [10] was “inactive” throughout.
For `CC1CCN(CC[S-])CC1.O.O.[Cl][Pt]`, the Potency in experiment [1] was > 11.4 µM; in experiment [5] it was > 46 µM; in [6], > 9.22 µM. In experiment [9], the activity change, negative = inhibition was 29.8%. Further, the Potency result in experiment [7] and in experiment [8] was “inactive” throughout.
`CC(=O)O[C@H]1CC[C@@]2(C)C(=CC[C@@H]3[C@@H]4CC[C@H](c5cc(C(F)(F)F)n(C(C)=O)n5)[C@]4(C)CC[C@@H]32)C1`: the values for the Potency in experiment [1], in experiment [5] and in experiment [6] were > 11.4 µM, > 46 µM and > 9.22 µM, respectively. In addition, the Potency result in experiment [2], in experiment [7] and in experiment [8] was “inactive” throughout. For the same compound, the activity change, negative = inhibition in experiment [3] was 12.1%. Besides, the activity, negative = inhibition in experiment [4] is 16.4%.

These data come from PubChem BioAssay (NCATS).
